Molecules are shown by their SMILES. Results with a measured potency or affinity are listed apart. Calls of active or inactive are those of the source.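 The calls were made as follows: active = signal falls with a fitted half-maximal dose at most twice the top dose, in every run; inconclusive = steady partial drop, poor fit, or runs disagree; inactive = flat, rising or too weak in every run.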

This assay can be described thus: EF1alpha-driven Renilla reporter with control 3'UTR suppression – Clone20-Shn3RL cells, dual-Glo, cherry-pick, set 2, counter-screen for Shn3 3'UTR targeting project, dose response (AID 720724). Conditions: renilla luciferase luminescence, 24 h; series mostly up to 35 µM. In general terms: A counterscreen serves to expose hits that act by an unwanted route or on another target.
`CC(C)(C)C(=O)Nc1ccc(NC(=O)c2ccco2)nc1`: the compound was called inactive.

As for `CCN(CC)S(=O)(=O)c1ccc(S(=O)(=O)Nc2c(C)nn(C)c2C)cc1`, the call was inactive.

As to `CC(C)(C)C(=O)Nc1cc2nn(-c3ccccc3)nc2cc1Cl`, the compound was called inactive.

Take `O=C(Nc1ccc(Cl)cc1)c1cc(S(=O)(=O)N2CCOCC2)cs1`: the result was inactive.

Consider `O=C(CSc1nnc(-c2cccnc2)s1)Nc1ccnc2ccccc12`, for which the compound was classed as inactive.

For `Cc1cccc(CSc2cccc3cccnc23)c1`, the compound was classed as inactive.

For the compound `O=C(NCCc1ccccc1)c1ccc2c(c1)OCCO2`, the call was inactive.

Turning to `Cc1ccc(CNC(=O)c2cc3c(C)nc4ccccc4c3o2)cc1`, the outcome was inactive.

Take `CC(C)[C@H](NC(=O)OC(C)(C)C)c1nnc(S(=O)(=O)Cc2c(F)cccc2Cl)o1`: the outcome was inactive.

For the compound `CNc1ccccc1C(C)(C)c1cc(-c2cccc(OC)c2)no1`, the call was inactive.

For the compound `COc1ccccc1NC(=O)Cn1cc(C(=O)C2CC2)c2ccccc21`, the call was inactive.

For the compound `CCOC(=O)c1cn(CC(=O)Nc2cccc(Cl)c2C)nn1`, the outcome was inactive.

For the compound `O=C(c1n[nH]c(=O)c2ccccc12)N1CCN(C2c3ccccc3-c3ccccc32)CC1`, the outcome was inactive.

Turning to `O=C(Nc1ccc(N2CCOCC2)cc1)c1ccc(Cl)c(S(=O)(=O)N2CCCC2)c1`, the compound was called inactive.

With `COc1cccc(-n2c(C)nc3c(cnn3-c3ccc(Cl)cc3)c2=O)c1`, the call was inactive.

`Oc1ccc(-c2n[nH]c(C(F)(F)F)c2-c2ccccc2)c(O)c1`: the result was inactive.
